In PubChem BioAssay (Tox21):
Values joined by “and” are separate entries in the source; they are usually repeats but may differ in a detail not shown here. Equal entries are not always repeated. Some structures have more than one record in an assay (separate samples or runs), and their calls can disagree. Active and inactive are the calls of the source. A call without a number means that no potency is given here. Unless noted, calls follow the shape of the dose curve; as a rule, active = well fitted curve in the direction sought with a large enough effect in the repeat runs; inconclusive = weak or mixed curves; inactive = no such curve, though single readings can be large; an effect the other way counts as inactive or inconclusive.

Tests used:
[1] = qHTS assay to identify small molecule antagonists of the thyroid receptor (TR) signaling pathway - cell viability counter screen (AID 743064); also: nearly all actives have a fitted effect of over 50% in size
Procedure, shortened: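 GH3.TRE-Luc rat pituitary cells dosed after 4 hr plating, co-stimulated with T3 at 1 nM final, incubated 23.5 h at 37 C. Viability measured in the same wells by CellTiter-Fluor fluorescence after 30 min further at 37 C.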

[2] = system: thyroid hormone receptor (rat, GH3 cells); assay: qHTS assay to identify small molecule agonists of the thyroid receptor (TR) signaling pathway (AID 743066; calls by dose curve)
[3] = qHTS assay to identify small molecule antagonists of the estrogen receptor alpha (ER-alpha) signaling pathway - cell viability counter screen (AID 743074; calls by dose curve; also: nearly all actives have a fitted effect of over 45% in size)
[4] = target: Estrogen receptor (Homo sapiens) (UniProt P03372); assay: qHTS assay to identify small molecule agonists of the estrogen receptor alpha (ER-alpha) signaling pathway (AID 743075; calls by dose curve)
Sequence of Estrogen receptor (Homo sapiens) (P03372 whole entry, looked up): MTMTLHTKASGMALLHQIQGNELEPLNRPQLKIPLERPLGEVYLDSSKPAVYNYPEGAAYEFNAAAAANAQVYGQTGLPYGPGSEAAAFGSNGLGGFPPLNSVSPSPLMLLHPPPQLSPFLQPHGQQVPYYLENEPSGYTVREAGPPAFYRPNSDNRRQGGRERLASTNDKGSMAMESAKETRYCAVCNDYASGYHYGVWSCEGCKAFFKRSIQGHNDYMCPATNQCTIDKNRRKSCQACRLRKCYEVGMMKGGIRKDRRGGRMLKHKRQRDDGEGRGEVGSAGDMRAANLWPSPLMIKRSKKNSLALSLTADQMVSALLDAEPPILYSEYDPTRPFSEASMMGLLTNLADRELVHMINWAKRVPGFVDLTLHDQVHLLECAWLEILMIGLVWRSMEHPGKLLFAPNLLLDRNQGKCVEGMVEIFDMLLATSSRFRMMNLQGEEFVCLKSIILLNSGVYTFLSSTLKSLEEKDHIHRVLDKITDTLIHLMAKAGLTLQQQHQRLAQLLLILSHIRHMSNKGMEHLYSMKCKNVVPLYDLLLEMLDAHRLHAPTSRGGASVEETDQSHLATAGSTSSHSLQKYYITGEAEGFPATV

[5] = target: Estrogen receptor (Homo sapiens) (UniProt P03372); assay: qHTS assay to identify small molecule agonists of the estrogen receptor alpha (ER-alpha) signaling pathway using the BG1 cell line (AID 743079); also: nearly all actives have a fitted effect of over 20% in size
[6] = qHTS assay to identify small molecule antagonists of the estrogen receptor alpha (ER-alpha) signaling pathway using the BG1 cell line (AID 743080; calls by dose curve;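 also: BG1 cells stimulated with 17beta-estradiol alongside compound; nearly all actives have a fitted effect of over 25% in size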)
Procedure, shortened: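 Luciferase inhibition measured with ONE-Glo after 30 min at RT in BG1Luc4E2 cells given test compounds and 17beta-estradiol for 21.5 h at 37 C; CellTiter-Fluor viability read in the same wells beforehand.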

[7] = qHTS assay to identify small molecule antagonists of the estrogen receptor alpha (ER-alpha) signaling pathway using the BG1 cell line - cell viability counter screen (AID 743081);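 also: compound given together with 17beta-estradiol as the ER stimulus; nearly all actives have a fitted effect of over 45% in size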
Aromatase (Homo sapiens) = Aromatase (Homo sapiens) (UniProt P11511); assay: qHTS assay to identify aromatase inhibitors (AID 743083); also: nearly all actives have a fitted effect of over 55% in size
Sequence of Aromatase (Homo sapiens) (P11511 whole entry, looked up): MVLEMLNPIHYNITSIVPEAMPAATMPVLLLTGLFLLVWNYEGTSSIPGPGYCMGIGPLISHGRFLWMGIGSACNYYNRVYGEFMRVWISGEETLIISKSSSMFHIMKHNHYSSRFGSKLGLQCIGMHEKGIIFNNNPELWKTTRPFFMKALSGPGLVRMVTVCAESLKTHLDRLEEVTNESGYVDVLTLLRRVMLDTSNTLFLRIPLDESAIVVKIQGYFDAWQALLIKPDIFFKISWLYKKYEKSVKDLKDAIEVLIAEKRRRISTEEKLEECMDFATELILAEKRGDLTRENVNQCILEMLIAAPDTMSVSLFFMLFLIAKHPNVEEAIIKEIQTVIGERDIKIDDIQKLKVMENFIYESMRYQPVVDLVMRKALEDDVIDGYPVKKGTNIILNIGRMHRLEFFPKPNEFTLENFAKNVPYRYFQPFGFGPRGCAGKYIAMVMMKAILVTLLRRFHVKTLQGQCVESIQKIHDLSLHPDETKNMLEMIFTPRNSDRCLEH

[8] = qHTS assay to identify small molecule antagonists of the thyroid receptor (TR) signaling pathway (AID 743065); also: nearly all actives have a fitted effect of over 55% in size
Procedure, shortened: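 GH3.TRE-Luc rat pituitary cells carrying two TR response elements driving luciferase were plated for 4 h, given compound plus 1 nM T3 (final), and incubated 23.5 h at 37 C. ONE-Glo luminescence measured reporter inhibition; CellTiter-Fluor fluorescence tracked cytotoxicity.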

[9] = target: Estrogen receptor (Homo sapiens) (UniProt P03372); assay: qHTS assay to identify small molecule antagonists of the estrogen receptor alpha (ER-alpha) signaling pathway (AID 743069; active = well fitted curve in the direction sought with a large enough effect in the signal ratio in the repeat runs, not every such curve was filed as active; inconclusive = weak or mixed curves, or effect the other way; inactive = no such curve, though single readings can be large or run the other way; the % refers to the signal ratio)
Procedure, shortened: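 HEK293 cells stably carrying an ER-alpha-UAS-bla beta-lactamase reporter were pre-cultured overnight in 2% charcoal-stripped FBS medium. Test compounds in DMSO were added together with 17beta-estradiol for 18 hr at 37C. Read-out was fluorescence after 2 hr with LiveBLAzer B/G FRET substrate at room temperature.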
Potency is read from the fitted curve at half-maximal effect.

Row | Structure (SMILES) | Potency [1] | Potency [2] | Potency [3] | Potency [4] | Potency [5] | Potency [6] | Potency [7] | Potency (Aromatase (Homo sapiens)) | Potency [8] | Potency [9]
1 | O=S(=O)(O)c1ccc(O)cc1 | inactive | inactive | inactive | inactive | inactive | inactive | inactive | inactive |  | 
2 | O=C1c2cccc(O)c2C(=O)c2c(O)cccc21 | inactive | inactive | inactive |  |  |  |  | inactive | inactive | 
3 | CC1=CCC(C(C)(C)O)CC1 (stereo unspecified) | inactive | inactive | inactive | inactive | inactive | inactive | inactive | inactive |  | inactive
4 | COc1ccc(C(=O)CC(=O)c2ccc(C(C)(C)C)cc2)cc1 | 26.6 µM (active) and 65.8 µM (active) | inactive | inactive |  |  |  | inactive | inactive | 29.8 µM (active) | 
5 | CCCCOCCOCCO | inactive | inactive | inactive | inactive | inactive | inactive | inactive | inactive and 61.1 µM (active) |  | inactive
6 | COC(C)COC(C)COC(C)CO (stereo unspecified) | inactive | inactive | inactive | inactive | inactive | inactive | inactive | inactive |  | inactive
7 | Cc1ncc[nH]1 | inactive | inactive | inactive |  |  |  | inactive | inactive | inactive | 
8 | COC(=O)Nc1nc2ccc(S(=O)c3ccccc3)cc2[nH]1 (stereo unspecified) | inactive | inactive | inactive | inactive | inactive | 12.2 µM (active) | inactive | inactive |  | 
9 | CCCCC(CC)COC(=O)c1ccc(N(C)C)cc1 (stereo unspecified) | inactive | inactive | inactive | inactive | inactive | inactive | inactive | inactive |  | 
10 | O=C(c1ccccc1)c1ccc(O)cc1O | inactive | inactive and 30.6 µM (active) |  | 19.9 µM [inconclusive] (active) and 38.9 µM [inconclusive] (active) | 9.88 µM (active) and 9.69 µM (active) |  | inactive | inactive |  | inactive
11 | CCCCC(CC)COP(=O)(OCC(CC)CCCC)OCC(CC)CCCC (stereo unspecified) | inactive | inactive | inactive |  |  |  | inactive | inactive | inactive | 
12 | O=C(Nc1ccc(Cl)cc1)Nc1ccc(Cl)c(Cl)c1 | 4.22 µM (active) and 3.44 µM (active) | inactive |  | inactive |  | 13.3 µM (active) and 24.2 µM (active) | inactive | 9.64 µM (active) and 13.7 µM (active) |  | 3.47 µM [cytotoxic] (active)
13 | Cc1ccc(C)c(O)c1C | inactive | inactive | inactive | inactive | inactive | inactive | inactive | inactive |  | 
14 | OCCO | inactive | inactive | inactive | inactive | inactive | inactive | inactive | inactive |  | 
15 | Oc1ccc(O)cc1 | 26.6 µM (active) and 17.1 µM (active) and 34.4 µM (active) | inactive | inactive | inactive | inactive | inactive | inactive | inactive and 60.8 µM (active) |  | 
16 | O=C1OC2(c3cc(Br)c(O)c(Br)c3Oc3c2cc(Br)c(O)c3Br)c2c(Cl)c(Cl)c(Cl)c(Cl)c21 | 24.4 µM (active) and 41.6 µM (active) | inactive |  | inactive | inactive |  | 8.64 µM (active) and 18.6 µM (active) | inactive | 54.5 µM (active) and 41.6 µM (active) | 
17 | Clc1nc(Cl)c(Cl)c(Cl)c1Cl | inactive | inactive | inactive |  |  |  | inactive | inactive | inactive | 
18 | Cc1[nH]c(=O)c(C#N)cc1-c1ccncc1 | inactive | inactive | inactive | inactive | inactive | inactive | inactive | inactive |  | 
19 | CN(C)CCN(Cc1cccs1)c1ccccn1 | inactive | inactive | inactive | inactive | inactive | inactive | inactive |  |  | inactive
20 | COc1cccc2c1C(=O)c1c(O)c3c(c(O)c1C2=O)C[C@@](O)(C(=O)CO)C[C@@H]3O[C@H]1C[C@H](N)[C@H](O)[C@H](C)O1 | inactive and 1.68 µM (active) and 122 nM (active) | inactive | inactive | inactive and 2.68 µM [inconclusive] (active) and 15.5 µM [inconclusive] (active) | inactive | inactive | inactive and 27.3 µM (active) | inactive and 6.68 µM (active) and 1.72 µM (active) |  | 
21 | COc1ccccc1/C=C/C=O | 55.9 µM (active) | inactive | inactive | inactive | inactive | inactive | inactive | inactive |  | 
22 | CC(C)OC=O | inactive | inactive | inactive | inactive | inactive | inactive | inactive | inactive |  | 
23 | CCCCCCCCCCCO | inactive and 30.6 µM (active) | inactive | inactive | inactive | inactive | inactive | inactive | inactive and 27.3 µM (active) |  | 
24 | Nc1ncn([C@@H]2O[C@H](CO)[C@@H](O)[C@H]2O)c(=O)n1 | 5.31 µM (active) and 9.69 µM (active) | inactive | inactive | inactive | inactive | inactive | inactive | 13.3 µM (active) and 8.63 µM (active) |  | 
25 | O=P(O)(O)O | inactive | inactive | inactive |  |  |  | inactive | inactive | inactive | 
26 | O=CCc1ccccc1 | inactive | inactive | inactive |  |  |  | inactive | inactive | inactive | 
27 | O=C(/C=C/c1ccccc1)OCc1ccccc1 | inactive | inactive | inactive | inactive | 29.8 µM (active) | inactive | inactive | inactive |  | 

Row | Structure (SMILES) | Potency [1] | Potency [2] | Potency [3] | Potency [4] | Potency [5] | Potency [6] | Potency [7] | Potency (Aromatase (Homo sapiens)) | Potency [8] | Potency [9]
28 | CCCCNS(=O)(=O)c1ccccc1 | inactive | inactive | inactive | inactive | inactive | inactive | inactive | inactive |  | 
29 | NC=O | inactive | inactive |  |  |  |  | inactive | inactive | inactive | 
30 | CC(C)OB(OC(C)C)OC(C)C | inactive | inactive | inactive | inactive | inactive | inactive | inactive | inactive |  | 
31 | CN(C)CCC=C1c2ccccc2CCc2ccccc21 | 23.7 µM (active) and 5.45 µM (active) and 24.3 µM (active) | inactive |  | inactive | inactive |  | inactive | inactive | 26.6 µM (active) and 24.3 µM (active) and 21.7 µM (active) | 
32 | O=Cc1ccccc1O | inactive | inactive |  | inactive |  | inactive | inactive | inactive | inactive | 
33 | C[C@]12CC[C@H]3[C@@H](CCC4=CC(=O)CC[C@@]43C)[C@@H]1CC[C@@H]2C(=O)CO | inactive | inactive | inactive | inactive | 7.7 µM (active) | inactive | inactive | inactive |  | 
34 | Nc1ccc(Cl)cc1Cl | inactive | inactive | inactive | inactive | inactive | inactive | inactive | inactive |  | 
35 | C#C[C@]1(O)CC[C@H]2[C@@H]3CCc4cc(OC)ccc4[C@H]3CC[C@@]21C | inactive | inactive | inactive | 19 nM [inconclusive] (active) and 30.9 nM [inconclusive] (active) | 1.5 nM (active) and 0.8 nM (active) | inactive | inactive |  |  | 
36 | c1cc(N(CC2CO2)CC2CO2)ccc1OCC1CO1 (stereo unspecified) | 19.4 µM (active) and 27.3 µM (active) | inactive | inactive | inactive | inactive |  | inactive | 24.4 µM (active) and 54.5 µM (active) |  | 
37 | COc1cc([C@@H]2c3cc4c(cc3[C@H](O)[C@H]3COC(=O)[C@H]23)OCO4)cc(OC)c1OC | 0.0432 µM (active) | inactive |  |  |  |  | inactive | inactive |  | 
38 | CNCCCC12CCC(c3ccccc31)c1ccccc12 | 11.9 µM (active) and 4.86 µM (active) |  | inactive and 49 µM (active) | inactive | inactive |  | inactive | inactive and 30.6 µM (active) |  | 
39 | CCCCC/C=C/C=C/C=O |  | inactive | inactive |  |  |  | inactive | inactive |  | 
40 | C#C[C@]1(O)CC[C@H]2[C@@H]3CCC4=Cc5oncc5C[C@]4(C)[C@H]3CC[C@@]21C | inactive and 61.1 µM (active) |  | inactive | 3.38 µM [inconclusive] (active) and 6.17 µM [activator] (active) | 668 nM (active) and 969 nM (active) | inactive and 61.1 µM (active) | inactive | inactive |  | 
41 | Cn1cnc([N+](=O)[O-])c1Sc1ncnc2nc[nH]c12 | inactive | inactive | inactive | inactive | inactive |  | inactive | inactive |  | 
42 | O=C(/C=C/C=C/c1ccc2c(c1)OCO2)N1CCCCC1 | inactive | inactive | inactive | inactive | 1.37 µM (active) and 3.86 µM (active) |  | inactive | inactive |  | 
43 | Cc1cc2nc3c(=O)[nH]c(=O)nc-3n(C[C@H](O)[C@H](O)[C@H](O)CO)c2cc1C |  | inactive | inactive |  |  |  |  |  |  | 
44 | COc1c(Cl)c(Cl)c(Cl)c(Cl)c1Cl | inactive | inactive | inactive |  |  |  | inactive | inactive |  | 
45 | CN(C)C(=N)N=C(N)N | inactive | inactive | inactive |  |  |  | inactive |  |  | 
46 | CC(C)=CCC/C(C)=C\CO | inactive | 24.5 µM (active) and inactive | inactive |  |  |  | inactive |  |  | 
47 | CCCCCCCCCC(=O)OC | inactive | inactive | inactive |  |  |  | inactive | inactive |  | 
48 | C=C(C)C1CC=C(C)CC1 (stereo unspecified) | inactive |  | inactive | inactive | inactive | inactive | inactive | inactive |  | 
49 | Cc1c(OCC(F)(F)F)ccnc1CS(=O)c1nc2ccccc2[nH]1 (stereo unspecified) | inactive |  | inactive |  |  |  | inactive | inactive |  | 
50 | COC(=O)c1ccccc1 | inactive | inactive | inactive |  |  |  | inactive | inactive |  | 
51 | O=C(c1ccccc1)c1ccccc1O | inactive | inactive | inactive |  |  |  | inactive | inactive and 27.3 µM (active) |  | 
52 | Brc1cc(Oc2cc(Br)c(Br)c(Br)c2Br)c(Br)c(Br)c1Br | inactive | inactive | inactive |  |  |  | inactive | inactive |  | 
53 | C/C=C/C(=O)O | inactive | inactive | inactive |  |  |  | inactive |  |  | 
